Measurements published in PubChem BioAssay.
Values joined by “and” are separate entries in the source; they are usually repeats but may differ in a detail not shown here. Equal values may be shown once. Active and inactive are the calls of the source.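 How the source made its calls, unless noted: active means compounds whose cell count with miR-34 switched on is under 0.7 times the count with it off; inactive means the rest.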

Tests used:
[1] = tested on: Aerobactin synthetase IucA (Klebsiella pneumoniae); test: IucA aerobactin synthetase inhibitors, biochemical, Tocris library, absorbance (AID 1345561; call rule not given here;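 further: 100% = enzyme without compound and 0% = no enzyme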); conditions: purified IucA enzyme assay, absorbance (OD) read-out; stronger effect = lower value;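 tested at 8 µM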
[2] = sensitizers of A549 cells to miR-34 induction, primary screen, imaging, A549 dox-inducible miR-34, nuclei and caspase counts (AID 1347080); conditions: A549 miR-34 inducible, Hoechst nuclei count, 48 h
[3] = viability rescue of complex I mutant cybrids, primary screen, cell-based, galactose medium, ATP luminescence (AID 1645843;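 active means z-score of at least 1.8 in each of two replicates, scored against plate mean and spread of sample wells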;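 further: positive z means more ATP and so rescue of galactose-driven cybrid death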); conditions: complex I mutant cybrid cells, 72 h, stronger effect = higher value
[4] = stronger effect = lower value, cell number ratio, induced over uninduced
[5] = measured here: relative caspase fold change +Dox/-Dox
[6] = measured here: total cells with miR-34 induction, stronger effect = lower value
[7] = measured here: total cells without miR-34 induction

Structure (SMILES) | remaining activity [1] | fold change [2, 4] | fold change [2, 5] | cell count [2, 6] | cell count [2, 7] | z-score [3]
CNC(=O)[C@@H](Cc1ccccc1)N(C)C(=O)[C@@H](Cc1ccc2ccccc2c1)N(C)C(=O)/C=C/CC(C)(C)N | 99.8% (inactive) | 1 (inactive) | 0.957 | 9200 | 9170 | -0.39 (inactive)
CC(=O)NC1=NN(C(C)=O)C(C)(c2ccccc2)S1 (centres undefined) | 109% (inactive) | 1.17 (inactive) | 2.25 | 1640 | 1400 | -0.275 (inactive)
Clc1cccc(C=NC=Nc2cccc(Cl)c2)c1 | 117% (inactive) | 0.902 (inactive) | 0.788 | 8200 | 9090 | 0.99 (inactive)
NS(=O)(=O)c1nn2cc(-c3ccccc3)nc2s1 | 99.1% (inactive) | 1.09 (inactive) | 0.795 | 4960 | 4530 | -0.585 (inactive)
COC(=O)C1=C(C)NC(C)=C(C(=O)NCCCN2CCC(c3ccccc3)(c3ccccc3)CC2)C1c1ccc([N+](=O)[O-])cc1 (centres undefined) | 98% (inactive) | 0.668 (active) | 1.88 | 294 | 441 | -0.7 (inactive)
COC(=O)c1ccccc1NC(=O)c1ccc(F)cc1 | 99.3% (inactive) | 0.965 (inactive) | 0.872 | 7260 | 7520 | 0.635 (inactive)
Nc1nc2c(ccc3ccccc32)s1 | 121% (inactive) | 0.908 (inactive) | 1.66 | 8670 | 9550 | 0.415 (inactive)
CCCOc1ccc(Br)cc1-c1cc(-c2ccc(Cl)cc2)[nH]c1-c1ccncc1 | 102% (inactive) | 0.969 (inactive) | 1.19 | 8200 | 8460 | 0.1 (inactive)
O=C(O)COc1ccc(OCCNC[C@@H](O)COc2ccccc2)cc1 | 89.3% (inactive) | 0.984 (inactive) | 1.02 | 8850 | 8990 | 0.955 (inactive)
O=c1nc2ccccc2c2n1CC(CN1CCN(c3ccccc3)CC1)N2 (centres undefined) | 100% (inactive) | 0.869 (inactive) | 0.649 | 9300 | 10700 | -0.605 (inactive)
CCCCC(=O)NCCc1c(Cc2ccccc2)[nH]c2ccccc12 | 108% (inactive) | 0.933 (inactive) | 0.702 | 6310 | 6770 | 0.26 (inactive)
CC(C)n1nnc2cc(C(=O)O)ccc21 | 115% (inactive) | 0.911 (inactive) | 1.97 | 7770 | 8530 | 0.275 (inactive)
CCCCCCN(CCCCCC)C(=O)Cc1c(-c2ccc(Cl)cc2)[nH]c2ccc(Cl)cc12 | 102% (inactive) | 0.89 (inactive) | 0.984 | 5700 | 6410 | -1.19 (inactive)
CN1c2cc3c(cc2N=C(c2ccc(C(=O)O)cc2)c2ccccc21)C(C)(C)CCC3(C)C | 106% (inactive) | 0.924 (inactive) | 2 | 7660 | 8280 | -0.495 (inactive)
COc1cccc(C=NC=Nc2cccc(OC)c2)c1 | 120% (inactive) | 0.917 (inactive) | 0.661 | 8640 | 9420 | -0.08 (inactive)
COC(=O)[C@@H]1C2C[C@H]3c4[nH]c5ccccc5c4CCN3C[C@@H]2CC[C@@H]1O (some centres undefined) | 95.9% (inactive) | 0.91 (inactive) | 2.92 | 8430 | 9270 | 0.315 (inactive)
CC(C)NCC(O)COc1ccccc1-n1cccc1 (centres undefined) | 99.6% (inactive) | 0.968 (inactive) | 0.992 | 8690 | 8980 | -0.43 (inactive)
N[C@@H](CC(=O)Nc1ccc(Oc2cc(F)c(F)cc2Br)cc1)C(=O)O | 98.2% (inactive) | 0.952 (inactive) | 1.1 | 7870 | 8270 | 0.265 (inactive)
O=C1C(c2ccccn2)=[N+]([O-])c2ccccc21 | 123% (inactive) | 0.941 (inactive) | 0.616 | 8260 | 8780 | -0.62 (inactive)
COC(=O)C1=C(C)NC(C)=C(C(=O)OCCSc2ccccc2)C1C (centres undefined) | 91.1% (inactive) | 0.923 (inactive) and 0.85 (inactive) | 0.923 and 0.966 | 2710 and 6700 | 2930 and 7880 | -0.87 (inactive)
O=C(Nc1ccc([N+](=O)[O-])cc1O)Nc1ccccc1Br | 105% (inactive) | 1.13 (inactive) and 1.09 (inactive) | 1.05 and 1.85 | 5450 and 2460 | 4830 and 2250 | -0.58 (inactive)
O=C(NCCN1CCCCC1)c1ccc(I)cc1 | 103% (inactive) | 0.954 (inactive) | 0.747 | 9320 | 9760 | 0.155 (inactive)

Structure (SMILES) | remaining activity [1] | fold change [2, 4] | fold change [2, 5] | cell count [2, 6] | cell count [2, 7] | z-score [3]
CCCn1c(=O)c2[nH]c(-c3ccccc3)nc2n(CCC)c1=O | 113% (inactive) | 1.13 (inactive) | 0.687 | 4790 | 4230 | -0.115 (inactive)
Nc1c(S(=O)(=O)O)cc(Nc2cccc3ccccc23)c2c1C(=O)c1ccccc1C2=O | 109% (inactive) | 0.981 (inactive) | 1.43 | 9410 | 9590 | 3.16 (active)
CCCn1c(=O)[nH]c2nc(-c3ccc(S(=O)(=O)O)cc3)[nH]c2c1=O | 93.6% (inactive) | 0.829 (inactive) | 2.26 | 7230 | 8720 | 1.45 (inactive)
CCS(=O)(=O)N(C)[C@H]1c2cc(C#N)ccc2OC(C)(C)[C@@H]1O | 111% (inactive) | 0.889 (inactive) | 1.89 | 8640 | 9720 | 0.545 (inactive)
Cc1nc2ccc(NC(=O)Nc3ccnc4cccnc34)cc2o1 | 111% (inactive) | 0.867 (inactive) | 0.84 | 7250 | 8360 | 1.19 (inactive)
CCN(CC)c1ccc(/C=N/NC(=O)c2ccc(O)cc2)cc1 | 100% (inactive) | 0.945 (inactive) | 1.02 | 5490 | 5810 | 0.055 (inactive)
O=S(=O)(NCCCCCCc1ccccc1)c1cccc2c(Cl)cccc12 | 101% (inactive) | 0.934 (inactive) | 0.599 | 8620 | 9230 | -1.14 (inactive)
CC[C@H](CO)Nc1nc(Nc2cccc(-c3ccccn3)c2)c2ncn(C(C)C)c2n1 | 119% (inactive) | 1.12 (inactive) | 1.35 | 1500 | 1340 | -0.95 (inactive)
CC(=O)N[C@H](Cc1c[nH]c2ccccc12)C(=O)OCc1cc(C(F)(F)F)cc(C(F)(F)F)c1 | 106% (inactive) | 0.923 (inactive) | 0.896 | 8110 | 8790 | -0.035 (inactive)
CCc1cc(C(C)=O)c(O)cc1OCCCCCC(C)(C)c1nn[nH]n1 | 116% (inactive) | 0.891 (inactive) | 1.51 | 7060 | 7920 | -0.21 (inactive)
Cc1nc2c(c(=O)[nH]1)CSCC2 | 100% (inactive) | 0.983 (inactive) | 1.6 | 9080 | 9230 | -0.035 (inactive)
CN(C)CCC1(c2ccc(Cl)cc2)Cc2ccccc2C(=O)O1 (centres undefined) | 122% (inactive) | 0.975 (inactive) | 1.4 | 7700 | 7900 | -0.195 (inactive)
Clc1ccc(CCCOCCCN2CCCCC2)cc1 | 105% (inactive) | 0.895 (inactive) | 1.39 | 7600 | 8480 | -0.64 (inactive)
CCc1cc(C2NNC(C)C2c2ccc3c(c2)OCCO3)c(O)cc1O (centres undefined) | 92.2% (inactive) | 1.01 (inactive) | 1.27 | 4520 | 4490 | 0.625 (inactive)
Oc1ccc(-c2c(-c3ccccc3)nn3c(C(F)(F)F)cc(C(F)(F)F)nc23)cc1 | 95% (inactive) | 0.915 (inactive) | 2.74 | 8170 | 8930 | 0.225 (inactive)
OC[C@H]1O[C@@H](n2cnc3c(NC4CCCC4)nc(Cl)nc32)[C@H](O)[C@@H]1O | 122% (inactive) | 0.891 (inactive) | 0.662 | 8890 | 9980 | 0.55 (inactive)
C[C@H]([C@@H](O)c1ccc(O)cc1)N1CCC(Cc2ccccc2)CC1 (racemic) | 93.2% (inactive) | 0.927 (inactive) | 0.793 | 8080 | 8720 | -1.02 (inactive)
Clc1cccc2c1CN(C1=NCCN1)C2 | 99.4% (inactive) | 0.914 (inactive) | 0.792 | 9080 | 9940 | -0.085 (inactive)
CC1(C)CC(=O)C(C2C3=C(CC(C)(C)CC3=O)Oc3ccccc32)C(=O)C1 (centres undefined) | 120% (inactive) | 0.884 (inactive) | 0.511 | 9160 | 10400 | -0.35 (inactive)
COc1ccc(CC(=O)NC(/N=C(\NC#N)Nc2cccc3ncccc23)C(C)(C)C)cc1OC (centres undefined) | 122% (inactive) | 0.95 (inactive) | 1.31 | 9530 | 10000 | 0.08 (inactive)
CC(=O)OCCNC(=O)c1cccnc1 | 106% (inactive) | 0.936 (inactive) | 0.614 | 9480 | 10100 | 0.15 (inactive)
N[C@H]1CCN(O)C1=O | 122% (inactive) | 1.02 (inactive) | 0.709 | 8480 | 8300 | -0.005 (inactive)
